# Measurements taken from PubChem BioAssay.
# Several values for one entry are separate records, joined by “and”; a condition that tells them apart may be missing. Identical values can stand only once. Inconclusive results are not listed. More than one record can exist for a structure, and the calls need not agree. Activity calls are given as the source filed them. Cut-off read from the data, not from the text of the source, unless noted: active = inhibition above about 80%; inactive = the rest.
# Columns and labels:
# [1] = viability loss in pontine glioma line – cell-based, SU-DIPG-XXV, MIPE5.0, CellTiter-Glo, qHTS, dose response (AID 1347065; cut-off not given, nearly all actives have AC50 up to about 26 µM;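 note: cells exposed to compound for 48 hours before ATP readout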); conditions: CellTiter-Glo ATP luminescence
# [2] = viability loss with induced miR-34 in A549 – imaging, A549 dox-inducible miR-34, nuclei and caspase counts, primary screen (AID 1347080;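 active = compounds whose cell count with miR-34 switched on is under 0.7 times the count with it off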); conditions: A549 miR-34 inducible, Hoechst nuclei count, 48 h
# [3] = MELAS cybrid and Rieske KO viability enhancers – cell-based, MELAS cybrids, Rieske KO mouse fibroblasts, CellTiter-Glo, primary screen (AID 1508586;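 active = mean z-score across replicates of 1.96 or higher in either the MELAS or the Rieske mutant cell line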;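 note: z relative to plate mean and SD of compound and empty wells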); conditions: low glucose
# [4] = growth inhibition, single agent or in combination, cell-based, chromothripsis tumors, cisplatin or BGB combos (AID 1671449); conditions: LFS_MB_P medulloblastoma cells;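 note: cells exposed for 96 hours; 0% = vehicle DMSO and 100% = killing by high DMSO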
# [5] = growth inhibition, single agent and combos, cell-based, chromothripsis tumors, cisplatin or BGB combos (AID 1671450); conditions: HDN33 neuroblastoma cells, stronger effect = higher value;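 note: cells exposed to compound for four days; 0% = vehicle DMSO and 100% = cell killing by high DMSO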
# [6] = growth inhibition, single agents and combos, ICB984, cell-based, cisplatin or BGB combos, synergistic combos for chromothripsis tumors (AID 1671451; call rule not given here;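 note: cells exposed for 96 hours before readout; 0% = vehicle DMSO and 100% = killing by high DMSO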); conditions: ICB984 medulloblastoma cells, drug combinations, stronger effect = higher value
# [7] = growth inhibition, single agents and combos, LFS_MB_1R, cell-based, cisplatin or BGB combos, synergistic combos for chromothripsis tumors (AID 1671452); conditions: LFS_MB_1R medulloblastoma cells, stronger effect = higher value;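 note: cells exposed for 96 hours before readout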
# [8] = growth inhibition, single agents and combos, HTB85, cell-based, BGB or cisplatin IC20 combos, synergistic combos for chromothripsis tumors (AID 1671453); conditions: HTB85 osteosarcoma cells, drug combinations, stronger effect = higher value;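 note: cells exposed for 96 hours before readout; 0% = vehicle DMSO and 100% = high DMSO killing control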
# [9] = growth inhibition, single agents and combos, CRL2098, cell-based, BGB or cisplatin IC20 combos, synergistic combos for chromothripsis tumors (AID 1671454); conditions: CRL2098 osteosarcoma cells, drug combinations, stronger effect = higher value;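 note: cells exposed for 96 h before readout; 0% = vehicle DMSO and 100% = killing by high DMSO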
# [10] = growth inhibition, single agents and combos, HD-MB03, cell-based, BGB or cisplatin IC20 combos, synergistic combos for chromothripsis tumors (AID 1671455; in the data active = inhibition above about 83%;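 note: 0% = vehicle DMSO and 100% = high DMSO as cytotoxic control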); conditions: HD-MB03 medulloblastoma cells, stronger effect = higher value
# [11] = growth inhibition, single agents and combos, UWB1.289, cell-based, BGB or cisplatin combos, synergistic combos for chromothripsis tumors (AID 1671456); conditions: UWB1.289 ovarian carcinoma cells, stronger effect = higher value;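 note: cells exposed to compound for four days; 0% = vehicle DMSO and 100% = killing by high DMSO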
# [12] = growth inhibition, single agents and combos, LFS_MB_2R, cell-based, cisplatin combos, synergistic combos for chromothripsis tumors (AID 1671457); conditions: LFS_MB_2R medulloblastoma cells, stronger effect = higher value;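 note: cells exposed to compound for four days before readout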
# [13] = growth inhibition, MDA-MB-436, cell-based, BGB or cisplatin combos, synergistic combos for chromothripsis tumors (AID 1671458; call rule not given here;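 note: cells exposed for 96 hours; 0% = vehicle DMSO and 100% = killing by high DMSO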); conditions: MDA-MB-436 breast carcinoma growth inhibition, drug combinations, stronger effect = higher value
# [14] = UWB1.289_BRCA1 ovarian cancer growth, cell-based, BGB or cisplatin combinations (AID 1671459); conditions: UWB1.289 BRCA1 ovarian carcinoma, drug combinations, stronger effect = higher value
# [15] = drug combination toxicity in non-malignant astrocytes – cell-based, BGB or cisplatin IC20 combos, cytotoxicity control for chromothriptic childhood tumor combination screen (AID 1671460); conditions: Human astrocytes, viability inhibition, drug combinations, at 0.5 µM, stronger effect = higher value;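 note: cells exposed to compounds for 96 hours before viability readout; 0% = vehicle and 100% = killing control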
# [16] = BT084 cell growth, single and combined drugs, ICGC_MB145, cisplatin and BGB IC40 combos (AID 1671461); conditions: BT084 medulloblastoma cells, drug combinations, stronger effect = higher value;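 note: cells exposed to drugs for 96 hours; 0% = vehicle DMSO and 100% = high DMSO full killing control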
# [17] = RCMB18 cell growth, single agent and combined, cisplatin and BGB IC40 combos (AID 1671462); conditions: RCMB18 medulloblastoma cells, stronger effect = higher value;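 note: cells exposed to compound for four days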
# [18] = CRL1545 cell growth, single agent and combined, cisplatin and BGB IC20 combos (AID 1671464); conditions: CRL1545 osteosarcoma cells, stronger effect = higher value;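 note: cells exposed to compound for 96 hours before readout; 0% = vehicle DMSO and 100% = high DMSO killing control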
# [19] = measured here: combination with BGB IC40, at 0.05 µM
# [20] = measured here: with BGB IC20 combination, at 0.5 µM
# [21] = measured here: with cisplatin IC20 combination, at 0.5 µM
# [22] = measured here: combination with cisplatin, at 0.5 µM
# [23] = measured here: combination with cisplatin, at 5 µM
structure (smiles),measurement,setting,value
CNCc1ccc(-c2cc(-c3nc(-c4ccc(S(=O)(=O)C(C)C)cc4)cnc3N)on2)cc1,AC50,[1],6.61 µM (active)
same,fold change,"[2]; stronger effect = lower value, cell number ratio, induced over uninduced",1.09 (inactive)
same,fold change,[2]; measured here: relative caspase fold change +Dox/-Dox,0.389
same,cell count,"[2]; measured here: total cells with miR-34 induction, stronger effect = lower value",2400
same,cell count,[2]; measured here: total cells without miR-34 induction,2210
same,z-score,"[3]; MELAS cybrid survival, CellTiter-Glo 48 h, stronger effect = higher value",2.18 (active)
same,z-score,"[3]; Rieske KO mouse fibroblast survival, CellTiter-Glo 72 h",-0.548
same,inhibition,"[4]; at 0.5 µM, stronger effect = higher value",-32.1% (inactive) and 15.3% (inactive)
same,inhibition,"[4]; measured here: combination with BGB IC20, at 0.005 µM",12.2% and -16.2%
same,inhibition,"[4]; measured here: combination with BGB IC40, at 0.005 µM",9.32% and -55%
same,inhibition,[4]; [19],-2.44% and -42.7%
same,inhibition,"[4]; measured here: combination with cisplatin, at 0.5 µM, stronger effect = higher value",-68.5% and 16.4%
same,inhibition,"[4]; measured here: combination with cisplatin, at 5 µM, stronger effect = higher value",96.1% and -3.93%
same,inhibition,"[5]; BGB combo, at 5 µM",99.9% and 91.5%
same,inhibition,[5]; at 0.5 µM,81% (active) and 55% (inactive)
same,inhibition,"[5]; cisplatin combo, at 5 µM",99.7% and 98.8%
same,inhibition,[5]; [20],74.7% and 52.8%
same,inhibition,[5]; [21],84.9% and 61.2%
same,inhibition,"[5]; single agent, at 5 µM",99.6% and 97.3%
same,inhibition,"[6]; BGB IC20 combo, at 0.005 µM",10% and -1.43%
same,inhibition,"[6]; BGB IC40 combo, at 0.005 µM",46.6% and 13%
same,inhibition,"[6]; BGB IC40 combo, at 0.05 µM",102%
same,inhibition,[6]; at 0.5 µM,-9.05% (inactive) and -13.1% (inactive)
same,inhibition,"[6]; cisplatin combo, at 0.05 µM",102% and 103%
same,inhibition,"[6]; cisplatin combo, at 0.5 µM",-4.28% and -29.4%
same,inhibition,"[6]; cisplatin combo, at 5 µM",0.208% and -7.66%
same,inhibition,"[6]; measured here: 5 uM single agent, at 5 µM",4.2% and -17.2%
same,inhibition,[7]; at 0.5 µM,-10.6% (inactive) and -30.6% (inactive)
same,inhibition,[7]; [19],-16.3% and -24.4%
same,inhibition,[7]; [22],-6.99% and -51.5%
same,inhibition,[7]; [23],103% and 92%
same,inhibition,[8]; at 0.5 µM,67.2% (inactive) and 53.2% (inactive)
same,inhibition,"[8]; measured here: with BGB IC20, at 0.5 µM",67.9% and 66.3%
same,inhibition,"[8]; measured here: with BGB IC20, at 5 µM",99.8% and 98.3%
same,inhibition,"[8]; measured here: with cisplatin IC20, at 0.5 µM",78.5% and 60.7%
same,inhibition,"[8]; measured here: with cisplatin IC20, at 5 µM",99.8% and 88.8%
same,inhibition,"[8]; single agent, at 5 µM",99.8% and 79%
same,inhibition,[9]; at 0.5 µM,45.2% (inactive) and 30% (inactive)
same,inhibition,"[9]; measured here: combination with BGB at IC20, at 0.5 µM",27% and 27.5%
same,inhibition,"[9]; measured here: combination with cisplatin at IC20, at 0.5 µM",60.9% and 31.3%
same,inhibition,[10]; at 0.5 µM,87.3% (active) and 58.6% (inactive)
same,inhibition,"[10]; measured here: combo with BGB at IC20, at 0.5 µM",82.9% and 61.6%
same,inhibition,"[10]; measured here: combo with cisplatin at IC20, at 0.5 µM",96.2% and 87.4%
same,inhibition,[11]; at 0.5 µM,83% (active) and 72.2% (inactive)
same,inhibition,"[11]; measured here: inhibition with BGB combination, at 0.05 µM",7.96% and -9.18%
same,inhibition,"[11]; measured here: inhibition with cisplatin combination, at 0.05 µM",41.3% and 1.85%
same,inhibition,[12]; at 0.5 µM,13.8% (inactive) and -20% (inactive)
same,inhibition,[12]; [22],29.2% and -5.7%
same,inhibition,[12]; [23],104% and 53.6%
same,inhibition,[13]; at 0.5 µM,55.5% (inactive) and 36% (inactive)
same,inhibition,"[13]; measured here: BGB combination, at 0.5 µM",34.5% and 11.4%
same,inhibition,"[13]; measured here: BGB combination, at 5 µM",82.1% and 63.6%
same,inhibition,"[13]; measured here: cisplatin combination, at 0.5 µM",76.4% and 54%
same,inhibition,"[13]; measured here: cisplatin combination, at 5 µM",109% and 82.4%
same,inhibition,"[14]; BGB combination, concentration series, at 5 µM",101% and 97.7%
same,inhibition,[14]; at 0.5 µM,90.3% (active) and 82.2% (active)
same,inhibition,"[14]; cisplatin combination, concentration series, at 5 µM",84.8% and 106%
same,inhibition,[15],-32% (inactive) and -35.2% (inactive)
same,inhibition,[15]; measured here: combo with BGB IC20,-34.1% and -25.6%
same,inhibition,[15]; measured here: combo with cisplatin IC20,-44.2% and -41.4%
same,inhibition,[16]; at 0.5 µM,29.8% (inactive) and 12.8% (inactive)
same,inhibition,"[16]; cisplatin combination, at 0.5 µM",27.7% and 16.2%
same,inhibition,"[16]; cisplatin combination, at 5 µM",109% and 105%
same,inhibition,"[16]; measured here: BGB IC40 combination 0.05 uM, at 0.05 µM",-22.6% and -25.3%
same,inhibition,"[16]; single agent, at 5 µM",107% and 108%
same,inhibition,[17]; at 0.5 µM,31.8% (inactive) and 0.94% (inactive)
same,inhibition,"[17]; cisplatin combo, at 5 µM",104% and 103%
same,inhibition,"[17]; measured here: BGB IC40 combination, at 0.05 µM",11.9% and -20.4%
same,inhibition,[17]; [22],38.1% and -11.6%
same,inhibition,"[17]; single agent, at 5 µM",101%
same,inhibition,[18]; at 0.5 µM,95% (active) and 91% (active)
same,inhibition,[18]; [20],91.2% and 85.8%
same,inhibition,[18]; [21],96.8% and 93.6%
same,inhibition,"[18]; single agent, at 0.05 µM",35.3% and -10.3%
same,inhibition,"[18]; single agent, at 5 µM",99.8% and 99.5%
